NOMO-1 viab: NOMO-1 AML cell viability reduction, primary screen, STK33 inhibitor project, CellTiter-Glo luminescence; NOMO-1 AML viability, 72 h; inhibition, % (test concentration not listed); actives 7.5% (n = 37,000); AID 2330, 2010; in the data active = inhibition above about 80%; inconclusive = no clear call, values can overlap the other calls
MITF inhib: inhibitors of MITF, primary screen, MITF inhibitor project, cell-based, luminescence. inhibition, % (concentration not given with the values). actives 0.28% (n = 37,000). TRPM1 promoter luciferase, 24 h; in the data active = inhibition above about 85%; inconclusive = no clear call, values can overlap the other calls; inactive = below about 68%;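 also: human melanocyte line stably carrying TRPM1 promoter luciferase reporter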
STK33 kin inh: STK33 kinase inhibitors, primary screen, biochemical, luminescence, ADP-Glo, MBP substrate; Serine/threonine-protein kinase 33 (Homo sapiens), Q9BYT3; actives 0.44% (n = 27,000); inhibition, % at 12.5 µM; in the data active = inhibition above about 20%; inconclusive = no clear call, values can overlap the other calls
Target sequence (Q9BYT3 whole entry, looked up): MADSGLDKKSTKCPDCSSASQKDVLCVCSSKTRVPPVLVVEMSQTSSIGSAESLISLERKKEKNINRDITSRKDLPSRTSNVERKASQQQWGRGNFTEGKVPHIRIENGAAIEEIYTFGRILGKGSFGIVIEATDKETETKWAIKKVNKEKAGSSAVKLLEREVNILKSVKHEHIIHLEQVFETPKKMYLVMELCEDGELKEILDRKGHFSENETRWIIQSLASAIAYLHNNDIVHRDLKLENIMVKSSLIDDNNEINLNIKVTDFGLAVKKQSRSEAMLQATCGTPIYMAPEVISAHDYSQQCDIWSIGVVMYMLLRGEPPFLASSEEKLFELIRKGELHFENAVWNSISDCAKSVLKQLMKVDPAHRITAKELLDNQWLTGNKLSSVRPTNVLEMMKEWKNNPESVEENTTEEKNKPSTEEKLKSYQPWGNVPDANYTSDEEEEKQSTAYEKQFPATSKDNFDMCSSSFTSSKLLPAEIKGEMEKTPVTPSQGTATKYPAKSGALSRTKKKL
p53 PUMA act: mutant p53 pathway re-activators, primary screen, cell-based, SW480, luciferase, single point, HTS; actives 1.5% (n = 28,000); AID 624151, 2012; activation, % at 9.98 µM; SW480 PUMA-promoter luciferase, p53 mutant reactivation; in the data active = activation above about 52%; inconclusive = no clear call, values can overlap the other calls
* = called active by the depositor; ? = inconclusive; nt = no result given. Many of the other results were omitted from the sample, so hits are more common in it than they were.

SMILES	NOMO-1 viab	MITF inhib	STK33 kin inh	p53 PUMA act
C[C@@H]1CN([C@H](C)CO)C(=O)c2cccc(NC(=O)CCCCCC(=O)Nc3ccccc3N)c2O[C@H]1CN(C)CC1CC1	122*	13	nt	nt
Cc1ccc(OCCSc2nc(C)cc(=O)[nH]2)c(I)c1	5	-72	0	30
COC(=O)c1c(-c2ccccc2)csc1NC(=O)c1cc(-c2cccnc2)nc2ccccc12	104*	61	2	-8
C[C@@H]1CN([C@H](C)CO)C(=O)Cc2cc(NC(=O)c3ccncc3)ccc2O[C@@H]1CN(C)Cc1ccc(C(=O)Nc2ccccc2N)cc1	61	-12	nt	nt
COc1ccc(S(=O)(=O)Nc2ccc3c(c2)CC(=O)N([C@H](C)CO)C[C@H](C)[C@H](CN(C)Cc2ccc(Oc4ccccc4)cc2)O3)cc1	106*	0	nt	nt
CCN(CC)CC(O)Cn1c(C)c(-c2ccccc2)c2cc([N+](=O)[O-])ccc21 (configuration not stated)	94*	-49	5	-17
C[C@H](CO)N1C[C@H](C)[C@H](CN(C)Cc2ccc(Cl)c(Cl)c2)Oc2ccc(NC(=O)Cc3cn(C)c4ccccc34)cc2C1=O	108*	39	nt	nt
O=C(O)c1ccc2nc(CCc3nc4ccc(C(=O)O)cc4[nH]3)[nH]c2c1	5	-11	nt	nt
COc1ccc(NC(=O)Nc2ccc3c(c2)C(=O)N([C@H](C)CO)C[C@H](C)[C@H](CN(C)Cc2ccc(Cl)c(Cl)c2)OCCCC[C@@H](C)O3)cc1	98*	17	4	nt
O=C(NC(=S)NC12CC3CC(CC(C3)C1)C2)c1ccccc1	26	-19	nt	nt
CC(C)c1ccc(OCC(=O)Nc2ccccc2C#N)c(Br)c1	4	-90	-3	130*
COc1ccc(N(CC(=O)Nc2ccc(F)c(F)c2)S(C)(=O)=O)cc1Cl	22	-6	1	-8
CC1OC(Oc2cc(O)c(C3OC(C)C(O)C(O)C3O)c3oc(-c4ccc(O)cc4)cc(=O)c23)C(O)C(O)C1O (configuration not stated)	nt	nt	1	-8
COC(=O)CNC(=O)c1cc(-c2ccccn2)nc2ccc(Cl)cc12	67	17	-1	-14
Cc1cc(-c2nnc(SCC(=O)c3ccccc3Cl)n2C)no1	34	7	-2	nt
O=[N+]([O-])c1nn(-c2ccccc2)n(O)c1=NC1CCN(Cc2ccccc2)CC1	114*	62	-3	-60
O=C(CNC(=O)c1ccccc1)Nc1cccc(-c2cnc3ccccc3n2)c1	39	25	19	11
O=C1O[C@H](c2ccccc2)[C@H](c2ccccc2)N2[C@H]1[C@@H](C(=O)N1CCCCCCC1)[C@]1(C(=O)Nc3ccc(C#CC4=CCCCC4)cc31)[C@H]2c1ccccc1OCCO	nt	nt	22*	nt
C[C@H](CO)N1C[C@H](C)[C@@H](CN(C)Cc2ccc(Oc3ccccc3)cc2)Oc2c(NC(=O)c3nc4ccccc4s3)cccc2C1=O	87*	16	nt	nt
C[C@@H]1CN([C@H](C)CO)C(=O)c2cccc(NC(=O)Nc3ccc(F)cc3)c2O[C@@H]1CN(C)Cc1ccccc1	9	-10	nt	nt
C[C@@H]1CN([C@H](C)CO)C(=O)Cc2cc(NC(=O)Cc3ccccc3)ccc2O[C@@H]1CN(C)Cc1ccc(Oc2ccccc2)cc1	116*	3	6	nt
O=C(Nc1ccc(S(=O)(=O)Nc2ncccn2)cc1)c1ccccc1Oc1ccccc1	-8	-3	-1	13
COCCNC(=O)c1c(NC(=O)c2ccccc2C)sc2c1CCCC2	13	-39	-2	-11
C=C1C(C2(C)C=CC(=O)C(C)(C)C2CC(=O)OC)CC[C@@]2(C)[C@H](c3ccoc3)OC(=O)C3OC132 (some centres not stated)	110*	66	0	nt
COc1ccc(CN(C)C[C@H]2Oc3c(NC(=O)Nc4cccc5ccccc45)cccc3C(=O)N([C@H](C)CO)C[C@H]2C)cc1	46	-3	nt	-6
SMILES	NOMO-1 viab	MITF inhib	STK33 kin inh	p53 PUMA act
O=C1c2ccccc2C2CC(c3cc(Cl)ccc3Cl)=NN12 (configuration not stated)	nt	nt	nt	79*
C[C@@H]1CN([C@@H](C)CO)C(=O)c2cccc(NC(=O)NC3CCCCC3)c2O[C@@H]1CN(C)Cc1ccc(Cl)c(Cl)c1	100*	0	nt	nt
NC(N)=NS(=O)(=O)c1ccc(N=Cc2ccccc2O)cc1	5	-5	-3	nt
C[C@H]1CN([C@@H](C)CO)C(=O)c2cccc(NC(=O)c3nc4ccccc4s3)c2O[C@@H]1CN(C)Cc1ccc2c(c1)OCO2	57	62	nt	nt
C/C(CCc1oc2ccccc2c1-c1ccc(C)o1)=N\O	108*	0	nt	nt
Cc1ccnc(NC(c2ccccn2)c2ccc3ccc(C)nc3c2O)c1 (configuration not stated)	116*	75	-1	-44
COc1cc(O)c(C(C)=O)c(OC)c1	23	-25	4	nt
